PriA SSB inh: K. pneumoniae PriA-SSBct interaction inhibition | AlphaScreen SSBct-PriA binding, biotinylated peptide | inhibition, % at 33 µM | AID 1272365 | 430,000 compounds, 0.6% hits; in the data active means inhibition mostly above about 37%, no sharp cut-off; inactive means mostly below about 20%;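 further: plate controls were negative control peptide for no effect and reference peptide for full effect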
Rv3671c protease: Rv3671c (M. tuberculosis) protease inhibition; inhibition, % at 5.96 µM; 320,000 compounds, 0.048% hits; AID 2606; in the data active means inhibition above about 38%;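 further: extracellular domain of Rv3671c used as enzyme; 0% = enzyme with DMSO and 100% = no enzyme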
Mtb bLac sens: beta-lactam sensitization of Mtb H37Rv. M. tuberculosis H37Rv growth with meropenem, percent inhibition. inhibition, % at 25 µM. 330,000 compounds, 0.27% hits. AID 434955; call rule not given here;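 further: growth measured after seven days incubation then overnight dye step; 0% = bacteria only wells and 100% = bacteria with antibiotic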
Mtb FBA inh: inhibitors of M. tuberculosis fructose-bisphosphate aldolase; P9WQA3; purified M. tuberculosis FBA, fluorescence read-out; inhibition, % at 1 µM; 360,000 compounds, 2.3% hits;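 further: 0% = vehicle and 100% = reference inhibitor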
Target sequence (P9WQA3 whole entry, looked up): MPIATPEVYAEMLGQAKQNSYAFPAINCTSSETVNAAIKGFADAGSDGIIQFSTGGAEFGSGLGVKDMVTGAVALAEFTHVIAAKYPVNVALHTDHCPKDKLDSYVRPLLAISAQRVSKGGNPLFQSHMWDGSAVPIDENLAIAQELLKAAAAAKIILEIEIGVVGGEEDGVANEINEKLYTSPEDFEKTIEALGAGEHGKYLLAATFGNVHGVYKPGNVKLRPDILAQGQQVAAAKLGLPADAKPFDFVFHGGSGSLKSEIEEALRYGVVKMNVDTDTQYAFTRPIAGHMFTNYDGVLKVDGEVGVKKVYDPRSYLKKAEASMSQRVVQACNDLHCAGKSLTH
GDH-TPI counter-1: GDH-TPI coupled enzyme inhibition counter-screen. AID 588335. inhibition, % at 4.8 µM. 360,000 compounds, 1.2% hits. GDH-TPI coupled enzyme counterscreen, NADH absorbance; in the data active means inhibition above about 30%;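 further: 0% = DMSO wells and 100% = wells lacking the enzyme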
UGM FP inh: Mtb UDP-galactopyranose mutase inhibition; P9WIQ1; purified UGM, fluorescence polarization probe displacement; inhibition, % at 10 µM; 320,000 compounds, 0.06% hits; in the data active means inhibition above about 10%, passing the limit was not always enough
Mtb FBA inh conf: Mtb FBA inhibition, confirmed; shares compounds with Mtb FBA inh; inhibition, % at 1 µM; purified M. tuberculosis FBA, fluorescence read-out; AID 651616; 5,600 compounds, 78% hits;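 further: 0% = vehicle wells and 100% = reference inhibitor wells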
GDH-TPI counter-2: counter-screen for M. tuberculosis FBA inhibitors: GDH-TPI coupled enzyme inhibition; shares compounds with Mtb FBA inh; GDH-TPI coupled enzyme counterscreen, fluorescence; inhibition, % at 1 µM; 5,600 compounds, 81% hits; in the data active means inhibition above about 10%
Active calls of the source: *; nt = not tested or not shown; + = active, no number. Sampled rows, rich in hits. Any-hit rate of the full collection: about 3.2%. Unless noted, no stated cut-off is given here; in the data, active means inhibition above about 27%; inactive means the rest.

SMILES | PriA SSB inh | Rv3671c protease | Mtb bLac sens | Mtb FBA inh | GDH-TPI counter-1 | UGM FP inh | Mtb FBA inh conf | GDH-TPI counter-2
c1ccc2c(c1)[nH]c1c(N3CCN(C4CCCCC4)CC3)ncnc12 | 2 | -10 | 6 | 33* | 7 | 2 | 40* | 22*
COc1cccc(C=Nc2ccccc2C(=O)Nc2nccs2)c1OC | -18 | -3 | -4 | 68* | 6 | 1 | 156* | 126*
c1ccc(-c2ccc(-c3ccccc3)[nH]2)cc1 | -12 | nt | nt | 64* | 18 | nt | 178* | 163*
COc1cc(=O)n(C)c2c(O)cccc12 | -7 | -8 | 2 | -2 | 1 | -1 | nt | nt
COc1ccc2nc(-c3ccc(OC)c(NC(=O)C(C)Oc4ccccc4F)c3)cn2n1 (stereo not drawn) | -13 | nt | nt | nt | nt | nt | nt | nt
O=C1c2ccccc2NC(c2ccc(F)cc2)N1Cc1ccco1 (stereo not drawn) | -6 | 4 | -4 | 49* | 16 | 0 | 85* | 61*
Cc1cc(=O)oc2c3c4c(cc12)OCCN4CCC3 | -1 | -1 | 4 | 76* | 6 | 3 | 66* | 66*
COc1ccc2cc(-c3nc4ccccc4n3C)c(=O)oc2c1 | -12 | 9 | 12 | 59* | 39* | -2 | 198* | +
O=c1nc(-c2ccccc2Cl)c2cc(F)ccc2[nH]1 | 3 | 1 | 1 | 53* | 5 | -3 | 53* | 46*
CC(CC(=O)Nc1cccc(F)c1)=NNC(=O)c1ccncc1 | -4 | nt | nt | nt | nt | nt | nt | nt
N=c1c(C(=O)NCc2ccc(F)cc2)cc2c(=O)n3ccccc3nc2n1Cc1cccnc1 | 2 | 2 | -2 | 102* | 11 | 3 | 152* | 116*
CCOC(=O)c1ccc(COC(=O)c2cc3ccccc3oc2=O)o1 | -8 | -7 | 5 | 8 | 12 | -2 | nt | nt
CCOC(=O)c1cn(-c2ccc(C)c(C)c2)nn1 | -16 | nt | nt | nt | nt | nt | nt | nt
Clc1ccc(-c2cnc3cccnn23)cc1 | nt | nt | nt | 51* | 7 | nt | + | +
COC(=O)Cc1c(C)c2ccc(OCC(C)=O)c(C)c2oc1=O | -17 | 0 | -14 | 79* | 13 | 0 | -2 | -4
CCC(C)NC(=O)c1cc(-c2cccs2)nc2ccccc12 (stereo not drawn) | -5 | 2 | -2 | 94* | 21 | 0 | 101* | 92*
COc1ccc(C(=O)NCc2ccccc2OC)c(OC)c1 | -11 | -15 | 2 | -3 | -17 | -1 | nt | nt
O=C(NCC(O)Cn1ccccc1=O)c1cccc(C(F)(F)F)c1 (stereo not drawn) | -18 | nt | nt | nt | nt | nt | nt | nt
CCN1CCN(CCCNC(=O)c2ccc3c(c2)N(Cc2ccc(C)cc2)CCS3)CC1 | 26 | 5 | -1 | 76* | 9 | -2 | 131* | 102*
CCOC(=O)C1CCCN(C(=O)c2cc3c(=O)n4ccccc4nc3s2)C1 (stereo not drawn) | 6 | -4 | -19 | 63* | 16 | 1 | 10 | -7
Nc1nc(-c2ccccc2)[nH]c(=O)c1N | -3 | 8 | -2 | 29* | 16 | -2 | 72* | 53*
O=C(O)CCCC(=O)Nc1nc2n(n1)C(c1ccc(F)cc1)CC(c1ccc(Cl)cc1)N2 (stereo not drawn) | 21 | 7 | -8 | 10 | 2 | 0 | nt | nt
Cc1cc2nc(-c3ccc(SCC(=O)N4CCOCC4)nc3)[nH]c2cc1C | -14 | -10 | 80 | 54* | 31* | -3 | 57* | 50*
CC(=C\C(=O)O)/C(=C/c1ccco1)C(=O)O | -7 | 10 | -6 | 5 | 14 | -3 | nt | nt
CN1C(=O)NC2(CCN(C(=O)c3ccc(-c4ccccc4)cc3)CC2)C1=O | -8 | nt | nt | nt | nt | nt | nt | nt
C=CCNc1nc2ccccc2nc1NS(=O)(=O)c1cccs1 | -3 | -3 | 0 | 4 | 27 | 2 | nt | nt
Cc1c(C)c2cc(Cl)c(OCc3nn[nH]n3)cc2oc1=O | 6 | -2 | -3 | 55* | 12 | 0 | 92* | 75*
Cn1cc(S(=O)(=O)NCC2CCN(C(=O)COc3ccccc3)CC2)cn1 | 6 | nt | nt | nt | nt | nt | nt | nt
Cc1ccc(-c2ccc(C(=O)Nc3ccccc3)o2)c2ccccc12 | -2 | -45 | 63 | 9 | 8 | 0 | nt | nt
